Reference: the supplement of paper PMC10849652
Of roughly 7,900 targets only a part is listed; those with a hit were picked by preference. About 0.6% of all pairs of compound and target were hits.

Assays:
Assay in all cases: log2 fold change, soluble protein after heating vs DMSO (PISA); higher = thermal stabilisation; K562 cells, 10 uM, 30 min; active = over 0.2 and 3.5 SD of the protein, either way, in both replicates (recomputed)
bafetinib = compound: Cc1ccc(NC(=O)c2ccc(CN3CC[C@H](N(C)C)C3)c(C(F)(F)F)c2)cc1Nc1nccc(-c2cncnc2)n1 [bafetinib]
Method in brief: (§1)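 K562 cells at 2×10^6 cells/mL were exposed to 10 μM compound for 30 min, then aliquots were heated for 3 min across 48°C-58°C, pooled, and extracted in PBS containing 0.5% NP-40 at 4°C. The supernatant after 21,000xg for 90 min was taken as soluble protein and measured by TMTpro 16plex LC-MS/MS with channel sums equalised. Thermal stability is reported relative to control samples, with values from duplicates. Fold changes are given on a log2 scale.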

[1] = compound: Cc1cccc(CC(=O)N2CCc3c2ccc(-c2cn(C)c4ncnc(N)c24)c3F)n1
Method in brief: as §1

nilotinib = compound: Cc1cn(-c2cc(NC(=O)c3ccc(C)c(Nc4nccc(-c5cccnc5)n4)c3)cc(C(F)(F)F)c2)cn1 [nilotinib]
Method in brief: as §1

[2] = compound: Cc1nc(Nc2n[nH]c3c2CN(C(=O)N[C@H](CN(C)C)c2ccccc2)C3(C)C)c2sccc2n1
Method in brief: as §1

dasatinib = compound: Cc1nc(Nc2ncc(C(=O)Nc3c(C)cccc3Cl)s2)cc(N2CCN(CCO)CC2)n1 [dasatinib]
Method in brief: as §1

[3] = compound: Cc1ncc(-c2ccnc(Nc3ccc(S(C)(=O)=O)cc3)n2)n1C(C)C
Method in brief: as §1

[4] = compound: Cn1cc(-c2ccc3c(c2)CCN3C(=O)Cc2cccc(C(F)(F)F)c2)c2c(N)ncnc21
Method in brief: as §1

[5] = compound: Cn1cc(-c2ccc3nnc(C(F)(F)c4ccc5ncccc5c4)n3n2)cn1
Method in brief: as §1

tipifarnib = compound: Cn1cncc1[C@@](N)(c1ccc(Cl)cc1)c1ccc2c(c1)c(-c1cccc(Cl)c1)cc(=O)n2C [tipifarnib]
Method in brief: as §1

mubritinib = compound: FC(F)(F)c1ccc(/C=C/c2nc(COc3ccc(CCCCn4ccnn4)cc3)co2)cc1 [mubritinib]
Method in brief: as §1

[6] = compound: NC(=O)Nc1cc(-c2cccc(F)c2)sc1C(=O)N[C@H]1CCCNC1
Method in brief: as §1

[7] = compound: NC(=O)c1cnc(N[C@@H]2CCCC[C@@H]2N)nc1Nc1cccc(-n2nccn2)c1
Method in brief: as §1

[8] = compound: NC1(c2ccc(-c3nc4ccn5c(=O)[nH]nc5c4cc3-c3ccccc3)cc2)CCC1
Method in brief: as §1

[9] = compound: NCC(=O)Nc1ccc(-n2nc(C(F)(F)F)cc2-c2ccc3c(ccc4ccccc43)c2)cc1
Method in brief: as §1

entinostat = compound: Nc1ccccc1NC(=O)c1ccc(CNC(=O)OCc2cccnc2)cc1 [entinostat]
Method in brief: as §1

vorinostat = compound: O=C(CCCCCCC(=O)Nc1ccccc1)NO [vorinostat]
Method in brief: as §1

citarinostat = compound: O=C(CCCCCCNC(=O)c1cnc(N(c2ccccc2)c2ccccc2Cl)nc1)NO [citarinostat]
Method in brief: as §1

silmitasertib = compound: O=C(O)c1ccc2c(c1)nc(Nc1cccc(Cl)c1)c1ccncc12 [silmitasertib]
Method in brief: as §1

[10] = compound: c1cc(OCCN2CCCCC2)cc(-c2n[nH]c3ccc(-c4nnc[nH]4)cc23)c1
Method in brief: as §1

[11] = compound: O=C1NC(=O)C(c2cnc3ccccn23)=C1c1cn2c3c(cc(F)cc13)CN(C(=O)N1CCCCC1)CC2
Method in brief: as §1

Measured: log2 fold change

UNC119B (UniProt A6NIH7)
Sequence of UniProt A6NIH7 (A6NIH7 whole entry, looked up): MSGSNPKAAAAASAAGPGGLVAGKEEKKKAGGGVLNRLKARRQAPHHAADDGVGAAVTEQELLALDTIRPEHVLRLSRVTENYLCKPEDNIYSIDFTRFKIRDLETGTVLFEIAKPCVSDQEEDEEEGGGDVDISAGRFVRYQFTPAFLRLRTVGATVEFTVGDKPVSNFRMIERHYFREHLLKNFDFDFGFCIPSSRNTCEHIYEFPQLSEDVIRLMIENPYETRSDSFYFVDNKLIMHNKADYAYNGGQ
inactive: bafetinib 0.424 | [1] -0.006 | nilotinib 0.16 | [2] -0.077 | dasatinib 0.069 | [3] 0.173 | [4] 0.428 | [5] -0.089 | tipifarnib -0.143 | mubritinib 0.14 | [6] -0.094 | [7] 0.039 | [8] 0.146 | [9] 0.038 | entinostat 0.012 | vorinostat -0.055 | citarinostat 0.043 | silmitasertib 0.031 | [10] 0.005

WEE1 (UniProt P30291)
Sequence of UniProt P30291 (P30291 whole entry, looked up): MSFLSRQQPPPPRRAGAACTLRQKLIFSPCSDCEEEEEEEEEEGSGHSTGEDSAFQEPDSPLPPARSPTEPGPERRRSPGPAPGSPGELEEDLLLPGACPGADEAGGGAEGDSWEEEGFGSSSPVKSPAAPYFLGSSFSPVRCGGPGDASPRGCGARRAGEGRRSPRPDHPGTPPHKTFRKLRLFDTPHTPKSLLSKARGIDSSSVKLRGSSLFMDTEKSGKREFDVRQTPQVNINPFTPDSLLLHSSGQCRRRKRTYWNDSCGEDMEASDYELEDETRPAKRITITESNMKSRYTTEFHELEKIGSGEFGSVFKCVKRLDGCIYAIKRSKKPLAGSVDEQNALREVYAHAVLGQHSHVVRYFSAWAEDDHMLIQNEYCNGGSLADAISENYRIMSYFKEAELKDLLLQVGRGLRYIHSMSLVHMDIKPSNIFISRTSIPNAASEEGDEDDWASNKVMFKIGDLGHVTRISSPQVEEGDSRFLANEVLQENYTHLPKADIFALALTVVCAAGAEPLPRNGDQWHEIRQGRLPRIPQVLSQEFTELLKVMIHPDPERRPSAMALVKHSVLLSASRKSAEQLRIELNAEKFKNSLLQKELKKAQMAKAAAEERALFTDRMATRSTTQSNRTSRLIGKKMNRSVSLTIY
inactive: bafetinib -0.152 | [1] -0.062 | nilotinib 0.182 | [3] 0.311 | [4] -0.043 | [5] -0.037 | tipifarnib -0.037 | mubritinib 0.394 | [6] -0.455 | [7] 0.205 | [8] 0.04 | [9] -0.045 | entinostat 0.47 | vorinostat 0.05 | silmitasertib -0.122 | [11] 0.089
active: [2] -0.905 | dasatinib 0.805

TMEM106B (UniProt Q9NUM4)
inactive: bafetinib -0.094 | [1] 0.035 | nilotinib -0.015 | [2] 0.02 | dasatinib 0.098 | [3] -0.007 | [4] 0.083 | tipifarnib 0.029 | mubritinib 0.023 | [6] -0.042 | [7] -0.038 | [8] -0.056 | [9] -0.016 | entinostat 0.008 | vorinostat -0.023 | citarinostat 0.022 | silmitasertib 0.034 | [11] 0 | [10] 0.046

TMEM268 isoform 3 (UniProt Q5VZI3)
Sequence of UniProt Q5VZI3 (Q5VZI3 whole entry, looked up): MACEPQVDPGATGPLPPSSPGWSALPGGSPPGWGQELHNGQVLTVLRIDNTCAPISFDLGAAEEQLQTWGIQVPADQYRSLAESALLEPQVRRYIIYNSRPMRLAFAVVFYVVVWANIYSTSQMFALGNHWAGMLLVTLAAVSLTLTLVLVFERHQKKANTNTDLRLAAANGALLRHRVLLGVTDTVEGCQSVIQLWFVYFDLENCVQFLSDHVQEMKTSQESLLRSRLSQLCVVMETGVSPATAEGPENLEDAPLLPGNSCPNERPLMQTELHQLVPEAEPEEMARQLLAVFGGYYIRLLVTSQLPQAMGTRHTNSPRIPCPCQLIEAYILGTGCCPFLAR
inactive: bafetinib 0.318 | [1] -0.096 | nilotinib 0.008 | [2] -0.005 | dasatinib -0.194 | [3] 0.165 | [4] 0.112 | [5] 0.014 | tipifarnib 0.003 | mubritinib 0.109 | [6] 0.12 | [7] 0.057 | [8] -0.141 | entinostat 0.059 | vorinostat 0.162 | citarinostat 0.084 | silmitasertib -0.114 | [11] 0.174 | [10] -0.117

UBAP2L (UniProt F8W726)
inactive: bafetinib 0.02 | [1] -0.049 | nilotinib 0.151 | [2] 0.063 | [3] -0.109 | tipifarnib 0.245 | mubritinib -0.032 | [8] 0.083 | vorinostat -0.033 | citarinostat 0.095 | silmitasertib 0.004 | [10] -0.066

VRK2 (UniProt Q86Y07)
active: [2] 0.414
inactive: bafetinib 0.033 | [1] 0.081 | nilotinib -0.062 | dasatinib 0.011 | [3] 0.033 | [4] 0.129 | [5] -0.066 | tipifarnib -0.057 | mubritinib 0.006 | [6] 0.023 | [7] 0.04 | [8] -0.111 | [9] -0.025 | entinostat 0.032 | vorinostat 0.02 | citarinostat 0.008 | silmitasertib 0 | [11] 0.06 | [10] 0.001

VPS51 (UniProt Q9UID3)
Sequence of UniProt Q9UID3 (Q9UID3 whole entry, looked up): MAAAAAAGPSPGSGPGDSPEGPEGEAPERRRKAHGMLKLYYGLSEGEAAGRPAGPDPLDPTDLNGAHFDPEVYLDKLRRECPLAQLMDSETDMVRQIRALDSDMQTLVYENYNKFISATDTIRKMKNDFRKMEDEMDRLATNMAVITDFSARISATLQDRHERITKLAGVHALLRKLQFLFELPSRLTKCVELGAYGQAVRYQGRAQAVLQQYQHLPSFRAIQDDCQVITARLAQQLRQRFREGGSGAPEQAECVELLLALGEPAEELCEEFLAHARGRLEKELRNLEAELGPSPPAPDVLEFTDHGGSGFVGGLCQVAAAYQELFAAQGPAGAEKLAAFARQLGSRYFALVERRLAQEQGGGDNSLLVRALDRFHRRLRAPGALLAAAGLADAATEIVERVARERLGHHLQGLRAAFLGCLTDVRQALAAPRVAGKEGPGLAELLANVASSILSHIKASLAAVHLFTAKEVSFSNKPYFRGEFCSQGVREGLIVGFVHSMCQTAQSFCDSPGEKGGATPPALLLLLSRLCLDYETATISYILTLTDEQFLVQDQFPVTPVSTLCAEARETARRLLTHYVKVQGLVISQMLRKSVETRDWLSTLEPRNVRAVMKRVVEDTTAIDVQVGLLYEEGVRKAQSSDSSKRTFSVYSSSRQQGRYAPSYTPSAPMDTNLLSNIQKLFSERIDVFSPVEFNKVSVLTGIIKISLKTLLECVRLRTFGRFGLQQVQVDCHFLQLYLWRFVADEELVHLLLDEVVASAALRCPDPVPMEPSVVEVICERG
inactive: bafetinib 0.009 | [1] 0.039 | nilotinib -0.089 | [2] -0.037 | dasatinib -0.126 | [3] -0.042 | [4] -0.075 | [5] -0.008 | tipifarnib -0.095 | mubritinib 0.083 | [6] -0.02 | [7] -0.119 | [8] -0.082 | [9] -0.048 | entinostat 0.07 | vorinostat -0.035 | citarinostat -0.002 | silmitasertib 0.068 | [11] 0.022 | [10] 0.1

TSPAN13 (UniProt O95857)
Sequence of UniProt O95857 (O95857 whole entry, looked up): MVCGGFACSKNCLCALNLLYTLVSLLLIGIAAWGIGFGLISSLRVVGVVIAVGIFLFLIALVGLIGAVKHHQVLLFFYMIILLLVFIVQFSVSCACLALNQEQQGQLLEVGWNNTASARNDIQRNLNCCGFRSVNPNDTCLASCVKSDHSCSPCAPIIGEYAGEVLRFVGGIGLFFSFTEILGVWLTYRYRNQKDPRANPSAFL
inactive: bafetinib -0.101 | [1] 0.014 | nilotinib 0.056 | [2] -0.035 | dasatinib -0.163 | [3] -0.095 | [4] -0.038 | [5] 0.095 | tipifarnib -0.008 | mubritinib 0.226 | [6] -0.091 | [8] -0.125 | [9] 0.03 | entinostat -0.109 | vorinostat 0.002 | silmitasertib 0 | [11] -0.166

UBE2E3 (UniProt Q969T4)
Sequence of UniProt Q969T4 (Q969T4 whole entry, looked up): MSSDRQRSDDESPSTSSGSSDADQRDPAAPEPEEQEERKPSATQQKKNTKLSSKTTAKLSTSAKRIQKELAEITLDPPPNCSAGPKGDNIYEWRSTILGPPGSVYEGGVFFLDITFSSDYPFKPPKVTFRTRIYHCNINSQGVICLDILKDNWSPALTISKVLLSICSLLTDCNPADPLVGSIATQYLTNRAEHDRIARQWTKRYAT
inactive: bafetinib -0.029 | [1] -0.029 | nilotinib -0.126 | [2] 0.023 | dasatinib -0.113 | [3] 0.025 | [4] -0.028 | [5] -0.004 | tipifarnib -0.131 | mubritinib 0.056 | [6] -0.007 | [7] -0.052 | [8] -0.155 | [9] -0.106 | entinostat 0.051 | vorinostat 0.103 | citarinostat 0.063 | silmitasertib -0.016 | [11] 0.023 | [10] -0.007

TMEM179B (UniProt Q7Z7N9)
Sequence of UniProt Q7Z7N9 (Q7Z7N9 whole entry, looked up): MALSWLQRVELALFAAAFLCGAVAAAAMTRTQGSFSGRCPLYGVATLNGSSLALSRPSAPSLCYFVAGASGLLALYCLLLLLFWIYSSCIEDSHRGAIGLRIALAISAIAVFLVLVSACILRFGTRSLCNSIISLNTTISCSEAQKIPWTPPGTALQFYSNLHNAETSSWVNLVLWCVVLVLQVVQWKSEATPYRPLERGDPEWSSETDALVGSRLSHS
inactive: bafetinib -0.074 | [1] -0.065 | nilotinib 0.046 | [2] -0.018 | [3] -0.013 | [4] 0.154 | [5] 0.019 | tipifarnib 0.167 | mubritinib -0.025 | [6] -0.235 | [7] 0.079 | [8] -0.255 | entinostat 0.04 | vorinostat -0.156 | citarinostat -0.019 | silmitasertib -0.043 | [11] -0.173 | [10] -0.112

TRMT61A (UniProt Q96FX7)
Sequence of UniProt Q96FX7 (Q96FX7 whole entry, looked up): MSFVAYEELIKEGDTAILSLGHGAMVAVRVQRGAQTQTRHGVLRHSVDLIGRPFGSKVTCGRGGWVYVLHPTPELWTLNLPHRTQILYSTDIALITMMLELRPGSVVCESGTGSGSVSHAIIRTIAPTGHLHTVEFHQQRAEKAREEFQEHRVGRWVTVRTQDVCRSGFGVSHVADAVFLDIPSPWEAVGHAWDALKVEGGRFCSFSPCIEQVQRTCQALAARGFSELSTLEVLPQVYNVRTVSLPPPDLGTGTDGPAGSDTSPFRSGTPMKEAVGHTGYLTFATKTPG
inactive: bafetinib -0.051 | [1] 0.047 | nilotinib 0.036 | [2] 0.046 | dasatinib 0.011 | [3] -0.07 | [4] -0.11 | [5] -0.016 | tipifarnib 0.043 | mubritinib -0.125 | [6] 0.027 | [7] 0.017 | [8] 0.17 | [9] 0.101 | entinostat -0.029 | vorinostat 0.03 | citarinostat 0.005 | silmitasertib 0.099 | [11] 0.293 | [10] -0.146

TMEM184C (UniProt Q9NVA4)
Sequence of UniProt Q9NVA4 (Q9NVA4 whole entry, looked up): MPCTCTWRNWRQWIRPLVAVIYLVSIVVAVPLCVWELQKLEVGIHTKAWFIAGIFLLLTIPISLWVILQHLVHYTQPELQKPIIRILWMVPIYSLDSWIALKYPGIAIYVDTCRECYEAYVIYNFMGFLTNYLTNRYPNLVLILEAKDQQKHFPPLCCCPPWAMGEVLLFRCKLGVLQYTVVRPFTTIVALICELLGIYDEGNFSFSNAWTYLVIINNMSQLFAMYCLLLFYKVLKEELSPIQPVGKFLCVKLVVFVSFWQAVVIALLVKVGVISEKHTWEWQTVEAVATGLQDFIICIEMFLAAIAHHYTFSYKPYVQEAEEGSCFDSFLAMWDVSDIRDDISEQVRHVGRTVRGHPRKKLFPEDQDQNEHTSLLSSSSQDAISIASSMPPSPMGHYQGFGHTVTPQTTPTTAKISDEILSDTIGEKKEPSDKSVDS
active: [8] -0.401
inactive: bafetinib -0.132 | [1] -0.111 | nilotinib -0.007 | [2] -0.047 | dasatinib 0.116 | [3] -0.009 | [4] 0.15 | [5] -0.092 | mubritinib 0.01 | [6] -0.185 | [7] 0.069 | [9] -0.07 | entinostat -0.218 | vorinostat 0.08 | citarinostat -0.065 | silmitasertib -0.004 | [11] -0.055 | [10] 0.022

UBA52 (UniProt P62987)
inactive: bafetinib 0.285 | [1] -0.001 | [4] -0.343 | [5] -0.16 | tipifarnib 0.247 | mubritinib -0.115 | [6] 0.067 | [7] 0.158 | [8] 0.366 | [9] 0.178 | entinostat 0 | vorinostat 0.029 | citarinostat -0.112 | silmitasertib 0.158 | [11] 0.246 | [10] -0.216

UTP3 (UniProt Q9NQZ2)
Sequence of UniProt Q9NQZ2 (Q9NQZ2 whole entry, looked up): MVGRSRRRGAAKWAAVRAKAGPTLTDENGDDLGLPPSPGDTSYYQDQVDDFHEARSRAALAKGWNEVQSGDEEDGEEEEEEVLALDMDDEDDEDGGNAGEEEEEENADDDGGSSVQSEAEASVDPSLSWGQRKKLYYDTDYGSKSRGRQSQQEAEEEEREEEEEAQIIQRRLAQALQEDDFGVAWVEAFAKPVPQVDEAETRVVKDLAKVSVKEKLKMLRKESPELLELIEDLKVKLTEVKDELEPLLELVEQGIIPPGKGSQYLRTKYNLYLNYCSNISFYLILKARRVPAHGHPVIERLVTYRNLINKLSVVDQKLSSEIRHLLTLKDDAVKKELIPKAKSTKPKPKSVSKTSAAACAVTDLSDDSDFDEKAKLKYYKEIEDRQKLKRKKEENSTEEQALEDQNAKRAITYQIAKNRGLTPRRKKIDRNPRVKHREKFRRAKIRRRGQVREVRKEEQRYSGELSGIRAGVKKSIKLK
inactive: [1] -0.048 | dasatinib 0.168 | [4] -0.208 | [5] -0.132 | tipifarnib 0.212 | mubritinib -0.228 | [6] 0.093 | [7] 0.074 | [8] 0.286 | [9] 0.087 | entinostat -0.019 | vorinostat -0.06 | citarinostat -0.107 | silmitasertib 0.095 | [11] 0.103 | [10] -0.41
active: bafetinib 0.689

UFM1 (UniProt P61960)
Sequence of UniProt P61960 (P61960 whole entry, looked up): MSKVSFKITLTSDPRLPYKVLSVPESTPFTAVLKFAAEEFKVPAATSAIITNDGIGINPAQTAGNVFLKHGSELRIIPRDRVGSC
inactive: bafetinib 0.045 | nilotinib -0.011 | [2] 0.025 | dasatinib -0.012 | [3] 0.026 | [4] 0.008 | [5] 0.007 | tipifarnib -0.061 | mubritinib 0.087 | [6] 0.045 | [7] -0.135 | [8] -0.073 | [9] -0.056 | entinostat 0.004 | citarinostat 0.056 | silmitasertib -0.033 | [11] -0.083 | [10] 0.015

TVP23C (UniProt Q96ET8)
Sequence of UniProt Q96ET8 (Q96ET8 whole entry, looked up): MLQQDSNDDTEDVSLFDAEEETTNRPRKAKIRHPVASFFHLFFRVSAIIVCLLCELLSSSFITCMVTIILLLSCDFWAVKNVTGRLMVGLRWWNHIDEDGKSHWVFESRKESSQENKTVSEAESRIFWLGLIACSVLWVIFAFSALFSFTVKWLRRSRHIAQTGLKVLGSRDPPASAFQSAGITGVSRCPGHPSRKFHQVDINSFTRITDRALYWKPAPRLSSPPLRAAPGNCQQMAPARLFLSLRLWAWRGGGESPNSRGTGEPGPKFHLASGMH
inactive: [1] 0.033 | dasatinib 0.056 | [4] -0.116 | tipifarnib 0.041 | mubritinib 0.04 | [7] -0.021 | [8] -0.023 | [9] -0.003 | vorinostat 0.045 | citarinostat -0.297 | silmitasertib 0.132 | [10] 0.081

VPS72 isoform 2 (UniProt Q15906)
Sequence of UniProt Q15906 (Q15906 whole entry, looked up): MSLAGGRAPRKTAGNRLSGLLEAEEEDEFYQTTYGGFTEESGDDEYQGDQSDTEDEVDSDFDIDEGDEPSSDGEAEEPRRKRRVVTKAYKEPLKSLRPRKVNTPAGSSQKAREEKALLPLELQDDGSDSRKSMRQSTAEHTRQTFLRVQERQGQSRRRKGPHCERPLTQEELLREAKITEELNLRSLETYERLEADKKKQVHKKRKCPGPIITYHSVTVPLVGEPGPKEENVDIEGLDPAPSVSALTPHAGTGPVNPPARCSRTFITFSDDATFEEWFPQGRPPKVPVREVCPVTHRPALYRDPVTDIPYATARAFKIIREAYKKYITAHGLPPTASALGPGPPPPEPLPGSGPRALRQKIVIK
inactive: bafetinib -0.064 | nilotinib 0.086 | [2] 0.02 | dasatinib 0.044 | [3] -0.024 | [4] -0.052 | [5] 0.08 | tipifarnib 0.074 | mubritinib 0.009 | [6] 0.092 | [7] -0.226 | [8] -0.117 | [9] 0.037 | entinostat -0.032 | citarinostat 0.102 | silmitasertib 0.199 | [11] -0.157 | [10] -0.116

TMEM128 (UniProt Q5BJH2)
Sequence of UniProt Q5BJH2 (Q5BJH2 whole entry, looked up): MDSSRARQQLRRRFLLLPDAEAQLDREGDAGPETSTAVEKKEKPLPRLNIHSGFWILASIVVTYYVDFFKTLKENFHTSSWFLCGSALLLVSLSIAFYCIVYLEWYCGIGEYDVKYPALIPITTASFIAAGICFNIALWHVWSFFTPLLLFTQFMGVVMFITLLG
inactive: bafetinib -0.065 | nilotinib -0.008 | [2] 0.003 | dasatinib -0.01 | [3] -0.031 | [4] 0.061 | [5] -0.021 | tipifarnib 0.066 | [6] -0.059 | [7] -0.167 | [9] -0.092 | entinostat -0.036 | citarinostat -0.131 | [11] -0.037 | [10] -0.07
